Measured values published in ChEMBL document CHEMBL2218924, “A broad activity screen in support of a chemogenomic map for kinase signalling research and drug discovery” (Biochem J, 2013).

How the values were obtained:
[1] = molecular target: T1, Tyrosine-protein kinase Tec (Homo sapiens) (UniProt P42680); conditions: at 1 µM
T1 sequence (whole entry): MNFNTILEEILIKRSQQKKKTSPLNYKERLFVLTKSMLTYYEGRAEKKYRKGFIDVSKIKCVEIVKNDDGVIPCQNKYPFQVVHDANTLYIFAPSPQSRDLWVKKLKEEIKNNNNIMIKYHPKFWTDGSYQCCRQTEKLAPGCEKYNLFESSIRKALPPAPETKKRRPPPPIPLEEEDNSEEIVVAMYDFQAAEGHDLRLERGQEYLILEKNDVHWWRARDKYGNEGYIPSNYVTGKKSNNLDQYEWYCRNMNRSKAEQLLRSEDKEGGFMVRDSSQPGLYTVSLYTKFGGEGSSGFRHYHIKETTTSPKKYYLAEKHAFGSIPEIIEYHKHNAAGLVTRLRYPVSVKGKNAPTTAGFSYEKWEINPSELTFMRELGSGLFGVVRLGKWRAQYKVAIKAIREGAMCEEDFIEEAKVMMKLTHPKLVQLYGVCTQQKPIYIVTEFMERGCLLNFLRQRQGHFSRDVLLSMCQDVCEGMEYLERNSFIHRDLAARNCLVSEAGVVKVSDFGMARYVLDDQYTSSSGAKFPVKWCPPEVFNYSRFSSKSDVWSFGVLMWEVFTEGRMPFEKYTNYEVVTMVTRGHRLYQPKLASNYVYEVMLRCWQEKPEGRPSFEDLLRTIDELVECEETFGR

[2] = molecular target: T1, Tyrosine-protein kinase Tec (Homo sapiens); conditions: at 10 µM
[3] = molecular target: Angiopoietin-1 receptor (Homo sapiens) (UniProt Q02763); conditions: at 1 µM
Chain of Angiopoietin-1 receptor (Homo sapiens) (Q02763 whole entry): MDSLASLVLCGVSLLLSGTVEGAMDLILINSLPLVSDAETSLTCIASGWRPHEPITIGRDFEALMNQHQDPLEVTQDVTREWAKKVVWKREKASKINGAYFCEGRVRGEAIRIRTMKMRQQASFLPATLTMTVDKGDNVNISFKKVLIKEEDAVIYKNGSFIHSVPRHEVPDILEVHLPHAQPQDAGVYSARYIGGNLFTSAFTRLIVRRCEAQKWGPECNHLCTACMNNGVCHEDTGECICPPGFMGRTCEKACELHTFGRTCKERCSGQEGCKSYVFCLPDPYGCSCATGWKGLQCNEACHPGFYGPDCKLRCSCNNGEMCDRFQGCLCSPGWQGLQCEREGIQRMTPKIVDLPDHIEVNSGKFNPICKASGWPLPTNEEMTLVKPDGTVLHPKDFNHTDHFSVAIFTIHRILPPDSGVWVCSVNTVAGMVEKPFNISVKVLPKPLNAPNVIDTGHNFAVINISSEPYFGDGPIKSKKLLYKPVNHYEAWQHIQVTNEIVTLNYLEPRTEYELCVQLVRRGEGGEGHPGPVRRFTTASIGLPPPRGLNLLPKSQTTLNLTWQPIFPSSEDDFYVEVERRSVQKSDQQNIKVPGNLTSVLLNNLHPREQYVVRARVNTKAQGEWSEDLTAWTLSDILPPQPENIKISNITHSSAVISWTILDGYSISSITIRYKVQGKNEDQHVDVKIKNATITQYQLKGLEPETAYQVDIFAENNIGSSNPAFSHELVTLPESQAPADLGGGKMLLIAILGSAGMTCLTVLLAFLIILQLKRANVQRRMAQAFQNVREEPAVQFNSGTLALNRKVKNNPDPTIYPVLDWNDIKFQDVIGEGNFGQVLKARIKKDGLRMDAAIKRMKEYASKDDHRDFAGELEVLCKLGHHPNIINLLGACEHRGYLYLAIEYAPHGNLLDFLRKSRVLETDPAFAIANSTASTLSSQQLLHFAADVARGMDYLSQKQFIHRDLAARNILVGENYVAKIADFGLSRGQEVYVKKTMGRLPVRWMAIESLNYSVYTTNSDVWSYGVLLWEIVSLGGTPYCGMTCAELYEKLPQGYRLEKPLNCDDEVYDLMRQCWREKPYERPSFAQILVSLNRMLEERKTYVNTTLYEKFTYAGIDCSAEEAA

[4] = molecular target: Angiopoietin-1 receptor (Homo sapiens) (UniProt Q02763); conditions: at 10 µM
[5] = molecular target: High affinity nerve growth factor receptor (Homo sapiens) (UniProt P04629); conditions: at 1 µM
Chain of High affinity nerve growth factor receptor (Homo sapiens) (P04629 33-796 limits assumed): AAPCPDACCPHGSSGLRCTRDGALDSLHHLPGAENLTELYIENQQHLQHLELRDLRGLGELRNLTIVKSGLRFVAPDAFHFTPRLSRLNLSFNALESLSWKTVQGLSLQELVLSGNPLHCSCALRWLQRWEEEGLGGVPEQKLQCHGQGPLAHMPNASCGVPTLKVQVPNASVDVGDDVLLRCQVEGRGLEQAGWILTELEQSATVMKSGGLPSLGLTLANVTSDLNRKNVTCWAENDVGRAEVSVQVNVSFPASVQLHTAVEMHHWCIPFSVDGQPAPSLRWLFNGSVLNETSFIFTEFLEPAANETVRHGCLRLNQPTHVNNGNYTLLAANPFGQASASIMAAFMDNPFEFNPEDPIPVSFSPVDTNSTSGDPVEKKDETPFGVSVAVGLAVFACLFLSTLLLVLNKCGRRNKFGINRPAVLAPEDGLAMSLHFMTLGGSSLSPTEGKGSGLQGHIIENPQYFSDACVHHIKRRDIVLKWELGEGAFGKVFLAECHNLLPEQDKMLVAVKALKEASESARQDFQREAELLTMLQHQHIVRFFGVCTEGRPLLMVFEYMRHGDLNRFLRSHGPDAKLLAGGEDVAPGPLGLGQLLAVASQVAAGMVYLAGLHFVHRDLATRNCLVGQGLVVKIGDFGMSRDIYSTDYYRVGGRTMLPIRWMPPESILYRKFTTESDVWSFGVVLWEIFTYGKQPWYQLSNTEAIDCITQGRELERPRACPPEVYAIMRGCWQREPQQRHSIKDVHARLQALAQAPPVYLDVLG

[6] = molecular target: High affinity nerve growth factor receptor (Homo sapiens) (UniProt P04629); conditions: at 10 µM
[7] = molecular target: T2, Tyrosine-protein kinase TXK (Homo sapiens) (UniProt P42681); conditions: at 1 µM
T2 sequence (whole entry): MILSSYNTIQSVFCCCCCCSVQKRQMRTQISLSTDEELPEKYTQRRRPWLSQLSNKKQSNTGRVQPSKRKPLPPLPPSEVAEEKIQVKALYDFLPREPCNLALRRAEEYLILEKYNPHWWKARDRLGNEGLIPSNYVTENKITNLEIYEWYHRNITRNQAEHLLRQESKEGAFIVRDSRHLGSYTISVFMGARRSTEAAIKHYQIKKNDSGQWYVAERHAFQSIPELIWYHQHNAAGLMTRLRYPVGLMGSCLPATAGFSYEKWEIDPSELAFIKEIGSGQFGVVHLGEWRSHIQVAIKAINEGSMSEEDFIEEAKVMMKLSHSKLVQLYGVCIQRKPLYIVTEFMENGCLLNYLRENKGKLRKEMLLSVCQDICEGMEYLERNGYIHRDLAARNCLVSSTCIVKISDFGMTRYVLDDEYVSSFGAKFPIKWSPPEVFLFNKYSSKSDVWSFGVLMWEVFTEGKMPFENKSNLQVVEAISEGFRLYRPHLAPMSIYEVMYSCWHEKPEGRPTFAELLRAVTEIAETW

[8] = molecular target: T2, Tyrosine-protein kinase TXK (Homo sapiens); conditions: at 10 µM
[9] = molecular target: BDNF/NT-3 growth factors receptor (Homo sapiens) (UniProt Q16620); conditions: at 1 µM
Chain of BDNF/NT-3 growth factors receptor (Homo sapiens) (Q16620 32-822 limits assumed): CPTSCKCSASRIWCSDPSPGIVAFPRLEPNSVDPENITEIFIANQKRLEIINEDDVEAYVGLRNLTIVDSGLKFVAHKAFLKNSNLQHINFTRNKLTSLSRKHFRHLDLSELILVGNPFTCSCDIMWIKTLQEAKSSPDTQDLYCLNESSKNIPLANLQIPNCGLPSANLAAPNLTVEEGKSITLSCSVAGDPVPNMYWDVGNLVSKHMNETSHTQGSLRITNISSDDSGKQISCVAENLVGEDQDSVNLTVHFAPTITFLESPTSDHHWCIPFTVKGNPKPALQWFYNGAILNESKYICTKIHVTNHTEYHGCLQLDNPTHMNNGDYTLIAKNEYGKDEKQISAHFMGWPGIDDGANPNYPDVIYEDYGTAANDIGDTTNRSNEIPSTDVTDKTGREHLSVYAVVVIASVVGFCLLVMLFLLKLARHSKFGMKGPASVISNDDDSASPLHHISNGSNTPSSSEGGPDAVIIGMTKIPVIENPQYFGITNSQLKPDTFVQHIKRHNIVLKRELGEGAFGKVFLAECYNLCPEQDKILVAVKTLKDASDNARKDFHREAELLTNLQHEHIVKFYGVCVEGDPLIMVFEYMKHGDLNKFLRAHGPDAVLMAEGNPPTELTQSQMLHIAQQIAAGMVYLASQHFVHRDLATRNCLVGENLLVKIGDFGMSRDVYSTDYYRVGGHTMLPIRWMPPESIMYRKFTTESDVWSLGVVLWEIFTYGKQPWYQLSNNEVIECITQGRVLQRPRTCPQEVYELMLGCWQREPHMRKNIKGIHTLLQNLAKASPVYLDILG

[10] = molecular target: BDNF/NT-3 growth factors receptor (Homo sapiens) (UniProt Q16620); conditions: at 10 µM

COc1cc(OC)c(/C=C2\C(=O)Nc3ccccc32)c(OC)c1
residual activity [1]: 98%
residual activity [2]: 77%
residual activity [3]: 93%
residual activity [4]: 59%
residual activity [5]: 89%
residual activity [6]: 59%
residual activity [7]: 107%
residual activity [8]: 100%

CC(C)(C)c1cc(C=C(C#N)C#N)cc(Br)c1O
residual activity [2]: 103%
residual activity [3]: 114%
residual activity [4]: 101%
residual activity [9]: 117%
residual activity [10]: 134%
residual activity [7]: 112%
residual activity [8]: 104%

COc1ccc2c(c[n+](C)c3c4cc5c(cc4ccc23)OCO5)c1OC
residual activity [1]: 86%
residual activity [2]: 66%
residual activity [3]: 12%
residual activity [4]: 3%
residual activity [10]: 81%
residual activity [7]: 94%
residual activity [8]: 59%

O=[N+]([O-])/C=C/c1ccc2c(c1)OCO2
residual activity [1]: 89%
residual activity [2]: 90%
residual activity [3]: 80%
residual activity [4]: 60%
residual activity [5]: 94%
residual activity [6]: 116%
residual activity [9]: 120%
residual activity [10]: 119%
residual activity [7]: 76%
residual activity [8]: 77%

O=C1c2ccccc2-c2nc3nnnn3nc21
residual activity [3]: 75%
residual activity [4]: 20%
residual activity [9]: 123%
residual activity [10]: 119%
residual activity [7]: 103%
residual activity [8]: 73%

COc1ccc2c(c1)/C(=C/c1cnc[nH]1)C(=O)N2
residual activity [2]: 70%
residual activity [4]: 71%
residual activity [5]: 3%
residual activity [6]: 0%
residual activity [7]: 77%
residual activity [8]: 46%

CN[C@@H]1C[C@H]2O[C@@](C)([C@@H]1OC)n1c3ccccc3c3c4c(c5c6ccccc6n2c5c31)C(=O)NC4
residual activity [9]: 29%
residual activity [10]: -12%

CC(C)[C@H](CO)Nc1nc(Nc2cccc(Cl)c2)c2ncn(C(C)C)c2n1
residual activity [1]: 63%
residual activity [2]: 8%
residual activity [3]: 99%
residual activity [4]: 59%
residual activity [5]: 3%
residual activity [6]: 1%
residual activity [9]: 8%
residual activity [10]: 0%
residual activity [7]: 66%
residual activity [8]: 16%

C[S+]([O-])c1ccc(-c2nc(-c3ccc(F)cc3)c(-c3ccncc3)[nH]2)cc1 (configuration not stated)
residual activity [1]: 94%
residual activity [2]: 89%
residual activity [3]: 102%
residual activity [4]: 62%
residual activity [5]: 121%
residual activity [6]: 115%
residual activity [9]: 94%
residual activity [10]: 104%
residual activity [7]: 77%
residual activity [8]: 42%

N/C(=N\[N+](=O)[O-])N/N=C\c1ccc(-c2cccc([N+](=O)[O-])c2)o1
residual activity [3]: 90%
residual activity [4]: 92%
residual activity [5]: 91%
residual activity [6]: 91%
residual activity [8]: 80%

COc1cc2ncnc(Nc3ccc(OCc4ccccc4)cc3)c2cc1OC
residual activity [1]: 107%
residual activity [2]: 67%
residual activity [3]: 106%
residual activity [4]: 78%
residual activity [5]: 69%
residual activity [6]: 72%
residual activity [9]: 93%
residual activity [10]: 122%
residual activity [7]: 97%
residual activity [8]: 57%

CCc1nc(-c2ccc(OC)cc2)[nH]c1-c1ccncc1
residual activity [1]: 102%
residual activity [2]: 75%
residual activity [3]: 111%
residual activity [4]: 106%
residual activity [9]: 113%
residual activity [10]: 107%
residual activity [7]: 100%

COC(=O)[C@@]1(O)C[C@H]2O[C@]1(C)n1c3ccccc3c3c4c(c5c6ccccc6n2c5c31)C(=O)NC4
residual activity [1]: 3%
residual activity [2]: 2%
residual activity [3]: 20%
residual activity [4]: 3%
residual activity [9]: 0%
residual activity [10]: 0%
residual activity [7]: 35%
residual activity [8]: 5%

O=C1NC(=O)c2c1c1c3ccccc3n3c1c1c2c2ccccc2n1C1CCC3O1
residual activity [1]: 66%
residual activity [2]: 76%
residual activity [5]: 12%
residual activity [6]: 3%
residual activity [9]: 19%
residual activity [10]: 14%
residual activity [7]: 71%
residual activity [8]: 81%

c1cc(-c2cnn3cc(-c4ccc(OCCN5CCCCC5)cc4)cnc23)ccn1
residual activity [2]: 75%
residual activity [4]: 44%
residual activity [5]: 28%
residual activity [6]: 2%
residual activity [9]: 61%
residual activity [10]: 7%
residual activity [7]: 44%
residual activity [8]: 7%

O=c1[nH]c2ccccc2n1C1CCN(Cc2ccc(-c3nc4cc5[nH]cnc5cc4nc3-c3ccccc3)cc2)CC1
residual activity [1]: 95%
residual activity [2]: 38%
residual activity [3]: 86%
residual activity [4]: 37%
residual activity [5]: 86%
residual activity [6]: 56%
residual activity [9]: 75%
residual activity [10]: 70%
residual activity [7]: 102%
residual activity [8]: 94%

O=C1Nc2ccc3ncsc3c2/C1=C/c1c[nH]cn1
residual activity [1]: 91%
residual activity [2]: 42%
residual activity [3]: 67%
residual activity [4]: 22%
residual activity [5]: 3%
residual activity [6]: -1%
residual activity [9]: 19%
residual activity [10]: -11%
residual activity [7]: 82%
residual activity [8]: 30%

CCn1cnc2c(Nc3cccc(Cl)c3)nc(N[C@@H]3CCCC[C@@H]3N)nc21
residual activity [1]: 39%
residual activity [2]: 7%
residual activity [3]: 83%
residual activity [4]: 42%
residual activity [5]: 12%
residual activity [6]: 1%
residual activity [9]: 15%
residual activity [10]: 0%
residual activity [7]: 52%
residual activity [8]: 10%
